Unmarked numbers belong to inactive results. The rule behind the calls is not given here.

This test has as its system Aerobactin synthetase IucA (Klebsiella pneumoniae, hypervirulent). As to the kind of experiment: biochemical IucA inhibition screen of LOPAC library by absorbance (AID 1346212).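 Note: 100% = no compound wells and 0% = no enzyme wells.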 As to conditions: IucA enzyme assay, absorbance (OD) readout; hits give low values;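 tested at 8 µM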.
For orientation: remaining activity means the signal under treatment as a percentage of the control signal. For `CC(=O)[C@@]1(O)CC[C@H]2[C@@H]3CCC4=CC(=O)CC[C@]4(C)[C@H]3CC[C@@]21C`, the remaining activity was 106%.

As to `CC(C)[N+]1(C)[C@@H]2CC[C@H]1CC(OC(=O)C(CO)c1ccccc1)C2` (stereo not given in full), the remaining activity was 118%.

Regarding `CC(=O)[C@H]1CCC2C3CC=C4C[C@@H](OS(=O)(=O)O)CC[C@]4(C)C3CC[C@@]21C` (stereo not given in full), the remaining activity was 107%.

Regarding `NC1(C(=O)O)CCc2cc(C(=O)O)ccc21` (stereo not given), the remaining activity is 110%.

In the case of `CNc1ncnc2c1ncn2[C@H]1C[C@H](OP(=O)(O)O)[C@@H](COP(=O)(O)O)O1`, the remaining activity is 124%.

Turning to `O=C(O)CNC(=O)C(CS)Cc1ccccc1` (stereo not given), the remaining activity was 119%.

On to `COc1ccc(NC(=O)c2ccc(-c3ccc(-c4noc(C)n4)cc3C)cc2)cc1N1CCN(C)CC1`, for which the remaining activity was 112%.

As for `COc1ccc2c(c1)CC[C@@H]1[C@@H]2CC[C@]2(C)[C@@H](NCCCCCCN3C(=O)CCC3=O)CC[C@@H]12`, the remaining activity is 119%.

As for `CC(N)(Cc1ccc(O)cc1)C(=O)O` (stereo not given), the remaining activity is 106%.

Take `C[C@H](O)C(=O)C1=Nc2c(nc(N)[nH]c2=O)NC1`: the remaining activity is 109%.

In the case of `O=C1NC(c2cccc([N+](=O)[O-])c2)=CCN1c1ccccc1O`, the remaining activity was 105%.

Regarding `CCC(C)N(C)C(=O)c1cc2ccccc2c(-c2ccccc2Cl)n1` (stereo not given), the remaining activity was 116%.

As to `COC(=O)c1c(C)[nH]c(C)c1C(=O)c1ccccc1Cc1ccccc1`, the remaining activity is 96.6%.

As for `CC1CNCCN1S(=O)(=O)c1cccc2cnccc12` (stereo not given), the remaining activity was 95.7%.

On to `Cc1ccccc1N1CCN(S(=O)(=O)C[C@@]23CC[C@H](CC2NC(=O)[C@H](N)CCS(C)(=O)=O)C3(C)C)CC1` (stereo not given in full), for which the remaining activity was 121%.

The record behind these values is PubChem BioAssay.
